High-throughput results as filed in PubChem BioAssay.
Compounds with a hit are over-represented: about 2.9% of the library has one in this group of screens.
LDHA block = LDHA (human) enzyme inhibition | P00338 | purified LDHA, NADH/diaphorase-resazurin fluorescence; active compounds read low | activity change, % (values are at about 110 or 230 µM) | 480,000 compounds, 0.15% hits | AID 1347041; in the data active = activity change below about -30%; inconclusive = mostly about -25% to -30%;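 note: plate controls were DMSO wells for no effect and wells without enzyme for full effect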
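Resorufin fluorescence (ex540/em590), read at 0 and 20 min after diaphorase/resazurin addition, reports the NADH left after a 5 min room-temperature reaction of 2 nM human LDH5 with 0.06 mM NADH and 0.2 mM pyruvate.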
p53 reactivation = mutant p53 re-activation in reporter cells; H1299 p53-A138V BP100-luciferase reporter, luminescence, 24 h; Potency, µM (series often up to 92.2 µM), without a hit: top-dose activity change, positive = activation, hits mostly activators; 320,000 compounds, 0.063% hits; AID 504706; note: potency is the fitted concentration of half-maximal effect; % of control where 0% means no effect; nearly all actives have a fitted effect of over 45% in size
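H1299 (p53-null), stable ts p53-A138V + BP100-Luc; 1000 cells/well, Opti-MEM/10% FBS; cpd 4 pt, 1:5; 24 h, 37 deg C, 5% CO2; detection reagent 10 min RT; luminescence.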
ClpP mod = qHTS Assay for Activators of ClpP; ATP-dependent Clp protease proteolytic subunit (Bacillus subtilis (strain 168)), P80244; purified B. subtilis ClpP, FRET peptide cleavage, 20 min; Potency, µM (doses to about 57.5 µM), for inactives: at the top dose activity change, negative = active; 340,000 compounds, 1.9% hits; active = well fitted falling curve with a large enough effect; inconclusive = small, poorly fitted or top-dose-only effect; inactive = no such curve, though single readings can be large or run the other way; note: potency is the fitted concentration of half-maximal effect; the source files actives as falling curves though it sought activators and does not explain the sign; nearly all actives have a fitted effect of over 65% in size
Target sequence (P80244 whole entry, looked up): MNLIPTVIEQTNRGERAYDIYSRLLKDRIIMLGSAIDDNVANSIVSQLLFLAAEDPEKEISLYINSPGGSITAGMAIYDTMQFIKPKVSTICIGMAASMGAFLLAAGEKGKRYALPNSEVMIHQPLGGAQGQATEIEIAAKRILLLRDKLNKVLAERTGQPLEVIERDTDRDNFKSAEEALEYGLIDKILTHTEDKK
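Purified B. subtilis ClpP, 10 microg/mL final in Tris/HCl pH8 with KCl, BSA, glycerol and Tween-20, cleaved an Abz/nitrotyrosine-quenched decapeptide. Fluorescence (ex 320, em 430) was read at 0 and 20 min at room temperature. Delta was normalized to 5.8 microM ADEP and DMSO/no-enzyme controls.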
GLP-1R inv ag = inverse agonists of human GLP-1 receptor | HEK293 GLP-1R CRE-luciferase, luminescence, 24 h; GLP-1R form is constitutively active | Potency, µM (series often up to 38.3 µM), for inactives: at the highest dose activity change, negative = inhibition, most hits filed as inhibitors | 410,000 compounds, 1.6% hits; note: potency is the fitted concentration of half-maximal effect; % is set by controls: 0 for no effect and ±100 for the full control effect; nearly all actives have a fitted effect of over 55% in size
Target sequence (P43220 whole entry, looked up): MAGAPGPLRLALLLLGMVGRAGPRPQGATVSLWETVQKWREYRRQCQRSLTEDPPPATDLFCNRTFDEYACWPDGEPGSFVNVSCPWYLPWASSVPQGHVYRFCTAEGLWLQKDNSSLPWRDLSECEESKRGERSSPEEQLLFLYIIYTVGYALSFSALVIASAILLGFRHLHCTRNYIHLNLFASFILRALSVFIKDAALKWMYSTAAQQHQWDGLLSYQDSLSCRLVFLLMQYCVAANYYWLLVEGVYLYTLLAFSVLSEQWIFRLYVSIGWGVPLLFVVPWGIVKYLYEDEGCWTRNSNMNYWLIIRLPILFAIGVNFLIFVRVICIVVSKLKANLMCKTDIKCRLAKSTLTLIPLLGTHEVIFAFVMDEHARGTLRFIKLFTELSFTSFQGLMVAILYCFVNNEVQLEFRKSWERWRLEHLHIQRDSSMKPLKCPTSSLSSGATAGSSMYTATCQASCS
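Cells are plated, allowed 12 hours at 37 deg C, then treated with compounds for 24 hr before luciferase detection reagent is added and luminescence is read after 12 min at room temperature. The HEK293 line carries constitutively active GLP-1R with a cAMP-responsive reporter.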
GLP1R ag = agonists of human GLP-1 receptor. P43220. 380,000 compounds, 0.007% hits. HEK293 GLP-1R CRE-luciferase, luminescence, 4-6 h; cells express a hypersensitive GLP-1R form. Potency, µM (top dose mostly 45.6 µM), without a hit: at the top dose activation, actives largely listed as activators; note: potency is the fitted concentration of half-maximal effect; % of control where 0% means no effect
HEK293 tox = cytotoxicity in counter-screen for GLP-1R inverse agonists; HEK293 cAMP-luciferase reporter cells, luminescence, 24 h; Potency, µM (series often up to 38.3 µM), for inactives: at the highest dose activity change, negative = inhibition, hits mostly inhibitors; AID 624418; 410,000 compounds, 0.13% hits;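 note: loss of luciferase light is scored as toxicity; potency is the fitted concentration of half-maximal effect; % is set by controls: 0 for no effect and ±100 for the full control effect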
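Quantitative HTS format, 1536 wells, 200 cells/uL seeded. Compounds: 23 nL, 24 h, 37 °C. Detection: luciferase reagent, luminescence at 12 min RT; decreased signal taken as cytotoxic.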
An asterisk follows results filed as active; i = inactive; ? = inconclusive; / = no result given; [ ] = dose if it differs, or a comment. Unless noted, calls come from the whole dose curve; as a rule, active = well fitted curve in the direction sought with a large enough effect; inconclusive = small, poorly fitted or top-dose-only effect, or another doubt; inactive = no such curve, though single readings can be large; an effect the other way counts as inactive or inconclusive.

SMILES	LDHA block	p53 reactivation	ClpP mod	GLP-1R inv ag	GLP1R ag	HEK293 tox
CCCCCn1nc(C(=O)OCCOc2ccccc2F)c2ccccc2c1=O	3	/	/	/	/	/
CC(=O)Oc1ccccc1C(=O)NC(C)CCc1ccccc1 (centres undefined)	-10	0%	-13%	?	-16%	-4%
CCOc1ccccc1CNC(=O)c1ncoc1-c1cccc(C)c1	2	/	/	/	/	/
Cc1ccc2sc(N(CCCN(C)C)C(=O)c3ccc(S(=O)(=O)N(C)C4CCCCC4)cc3)nc2c1C	4	11%	-6%	2.8µM*	-7%	?
Clc1ccccc1-c1nnc(-c2ccccc2CNc2ccccc2)o1	-7	/	-2%	2%	/	-1%
CC1(C)Cc2c(sc(NC(=O)c3ccco3)c2C(=O)O)CO1	-34*	18%	-4%	1%	2%	-2%
CC[n+]1c(-c2ccccc2)csc1Nc1c(C)n(C)n(-c2ccccc2)c1=O	1	-3%	1%	?	-3%	3%
O=C(NCc1ccco1)c1c[nH]c2ccc(S(=O)(=O)N3CCOCC3)cc2c1=O	-2	6%	32µM*	12%	1%	18%
O=C(CC1SC(=Nc2ccccc2)N(CCc2c[nH]c3ccccc23)C1=O)Nc1ccccc1F (centres undefined)	-9	2%	0%	6.3µM*	6%	?
C=CCn1c(C)c(C(C)=O)c(N2CCN(C(c3ccccc3)c3ccccc3)CC2)nc1=S	-5	-2%	/	7.1µM*	8%	?
O=C(O)CSc1nc2ccc(Cl)cc2[nH]1	-7	7%	25µM*	11%	1%	13%
CC1=C(C(=O)Nc2ccc(F)c(F)c2)C(c2ccccc2F)NC(=S)N1 (centres undefined)	-5	/	/	/	/	/
Cc1ccc(N2CC(C(=O)NC3CCSC3=O)CC2=O)cc1 (centres undefined)	-6	1%	0%	0%	3%	3%
COCCOC(=O)c1c(C)oc2ccc(OCc3ccccc3)cc12	-5	-15%	/	?	16%	30%
Cc1ccc(CSc2nc3ccccc3c(=O)n2Cc2ccco2)cc1	-2	-3%	-13%	?	1%	17%
Cc1cc(OC(C)C(=O)N(Cc2ccco2)Cc2ccco2)cc(C)c1Cl (centres undefined)	-5	/	-3%	10µM*	/	1%
COc1cc2c(cc1OC)CN(C(=O)c1cc3ccccc3oc1=O)CC2	0	1%	1%	?	11%	-29%
O=S(=O)(c1ccccc1)c1nnn2c1nc(NCc1cccs1)c1sccc12	0	/	-18%	9%	/	5%
Cc1oc(-c2ccc(F)cc2)nc1CN1CCCC(C(=O)N2CCOCC2)C1 (centres undefined)	-5	/	-3%	-3%	-2%	2%
O=C(CSc1ncccc1-c1nc2ccccc2[nH]1)NCc1ccco1	4	?	14µM*	44%	17%	3%
Cc1cc(C)c(C)c(S(=O)(=O)N2CCC(C(=O)NNC(=O)c3ccccc3O)CC2)c1C	4	-2%	28µM*	?	-1%	?
CCOC(=O)C1=C(C)NC(C)=C(C(=O)OCC)C1c1ccc(Br)o1	5	-7%	3.5µM*	?	11%	4%[1.53 µM]
CCC(=O)Nc1ccccc1C(=O)OCC(=O)Nc1ccc(S(N)(=O)=O)cc1	-2	-5%	-29%	2%	-3%	7%
CCc1cc2ccccc2nc1SCC(=O)NC1CCCC1	-3	-2%	/	10µM*	18%	11%
Cc1ccc(Oc2c(C=O)c3ccccc3n2C)cc1	-1	4%	-1%	5µM*	-4%	-16%
SMILES	LDHA block	p53 reactivation	ClpP mod	GLP-1R inv ag	GLP1R ag	HEK293 tox
O=C(Nc1sc2c(c1C(=O)O)CCCCC2)c1cccs1	-42*	-4%	-1%	?	-8%	-19%
Cc1ccc(S(=O)(=O)Nc2nc3ccccc3nc2NCc2ccco2)cc1C	-3	11%	28µM*	?	-10%	78%
CCOc1nc(-c2ccccc2)ccc1-c1noc(COC)n1	0	-8%	35µM*	-19%	9%	11%
CC(=O)N1N=C2c3ccccc3CCC2C1c1ccc(F)cc1 (centres undefined)	0	1%	/	?	15%	10%
COc1ccc(-c2cn3c(C)c(C(=O)N4CCCc5ccccc54)sc3n2)cc1	-6	/	-3%	8.9µM*	4%	-21%
C/C(=N\NC(=S)Nc1cccc(C)c1)c1cccc(N)c1	-3	11%	-15%	12%	14%	?
Cc1cccc(-n2nc([N+](=O)[O-])c(=NC3CCN(Cc4ccccc4)CC3)n2O)c1	2	14µM*	1%	7%	-2%	-30%
CCOC(=O)C1(C)NC(c2ccccc2F)C2C(=O)N(CC)C(=O)C21 (centres undefined)	-4	9%	28µM*	20%[7.66 µM]	0%	2%[7.66 µM]
CCCC(=O)N1CCc2cc(OC)c(OC)cc2C1c1cc2cc3c(cc2[nH]c1=O)OCO3 (centres undefined)	0	/	?	109%	14%	5%
COc1ccc(/C(C)=N/Nc2nc3ccccc3nc2C)cc1	-4	?	/	?	14%	?
C=C(C)COc1ccc(-c2nc(N)ncc2-c2ccc(OC)cc2)c(O)c1	/	-23%	/	/	/	/
CCOCCCn1c(=N)c(C(N)=S)cc2c(=O)n3cccc(C)c3nc21	3	1%	28µM*	0%	2%	i
Cc1ccc(C)c(C(=O)OCC(=O)Nc2cccc(S(=O)(=O)N3CCCCC3)c2)c1	0	11%	0%	1.4µM*	-1%	-4%
Cc1ccc(Cl)cc1NC(=O)Cn1c(=O)n(Cc2ccc(C(=O)NCc3ccc4c(c3)OCO4)cc2)c(=O)c2ccccc21	-4	/	11µM*	9%	-1%	-1%
COc1ccccc1-n1c(=O)[nH]c2c(C(N)=O)nc(C3CCCCC3)nc21	0	-4%	5%	-8%	16%	-21%
CCOC(=O)c1cc(-c2ccccc2)n(CCC(=O)Nc2ccc(C(F)(F)F)cc2)c1C	3	/	-4%	7.1µM*	/	?
CCCNC(=O)C1CCC(Cn2c(=O)c3sccc3n(CC(=O)NCc3cccc(OC)c3OC)c2=O)CC1 (centres undefined)	-16	/	-3%	21%	-2%	2%
Cc1cccc(-n2c(O)c(C=Nc3ccccc3O)c3ccccc3c2=O)n1	-12	-5%	/	40%	16%	?
CCCCNC(=S)N1CCN(CC)CC1	-13	5%	/	-18%	4%	-8%
